Test results as given in PubChem BioAssay (EPA / NIEHS).
Activity calls are given as the source filed them. How the source made its calls: active means hit-call score of the fitted dose curve at least 0.9, where 1 is the maximum; inactive means score below 0.9.

Experiments:
[1] = ATG_CRE_CIS: Attagene CIS-FACTORIAL HepG2 Assay for human cAMP Responsive Element (CRE) binding protein 3 (AID 2282926); conditions: HepG2 CRE cis-reporter, Attagene multiplexed mRNA; actives raise or lower the signal
How it was run: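 Multiplexed transcription-unit reporters transfected into HepG2; 24 h dosing; RT-PCR/capillary electrophoresis fluorescence read-out; bidirectional fit vs DMSO.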

[2] = target: CCAAT/enhancer-binding protein beta (Homo sapiens) (UniProt P17676); experiment: ATG_C_EBP_CIS: Attagene CIS-FACTORIAL HepG2 Assay for human CCAAT/Enhancer Binding Protein (C/EBP) beta (AID 2282927); conditions: HepG2 Attagene cis-factorial transcription factor reporter; actives raise or lower the signal
Sequence of CCAAT/enhancer-binding protein beta (Homo sapiens) (P17676 whole entry, looked up): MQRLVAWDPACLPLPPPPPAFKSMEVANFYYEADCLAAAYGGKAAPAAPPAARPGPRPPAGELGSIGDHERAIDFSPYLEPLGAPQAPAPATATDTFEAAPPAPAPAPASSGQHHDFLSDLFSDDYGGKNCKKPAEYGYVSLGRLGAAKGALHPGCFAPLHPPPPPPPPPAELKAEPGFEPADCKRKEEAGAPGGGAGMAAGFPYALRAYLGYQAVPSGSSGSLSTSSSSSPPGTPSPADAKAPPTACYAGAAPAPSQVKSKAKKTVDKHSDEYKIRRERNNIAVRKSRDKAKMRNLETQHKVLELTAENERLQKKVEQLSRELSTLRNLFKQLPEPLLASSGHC
How it was run: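 Following a 24 h incubation with test chemical, transfected HepG2 cells yielded RNA whose reporter transcripts were quantified by RT-PCR and fluorescent capillary electrophoresis, with DMSO serving as baseline for bidirectional fitting.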

[3] = ATG_CMV_CIS: Attagene CIS-FACTORIAL HepG2 Assay for human CMV (Internal Marker) (AID 2282928); conditions: HepG2 CMV promoter reporter, transcription factor profiling; actives raise or lower the signal;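 further: endpoint acts as a background internal control marker rather than a target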
How it was run: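 Cell system: HepG2, transiently transfected multiple reporter units under cis promoters. Exposure: 24 h. Detection: RT-PCR, FAM labeling, HpaI digestion, capillary electrophoresis. Analysis: bidirectional, DMSO baseline.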

[4] = ATG_DR4_LXR_CIS: Attagene CIS-FACTORIAL HepG2 Assay for human Liver X Receptor (LXR), DR4 submotif (AID 2282929); conditions: HepG2 Attagene DR4 cis-reporter, mRNA transcription; actives raise or lower the signal
How it was run: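 Fluorescence intensity of labelled reporter cDNA fragments, separated by capillary electrophoresis, gives the signal. HepG2 cells bearing cis-regulated reporter constructs were treated 24 h; activity fitted bidirectionally relative to DMSO negative control.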

[5] = target: Aryl hydrocarbon receptor (Homo sapiens) (UniProt P35869); experiment: ATG_Ahr_CIS: Attagene CIS-FACTORIAL HepG2 Assay for human Aryl Hydrocarbon Receptor (Ahr) (AID 2282930); conditions: HepG2 AhR cis-factorial reporter transcription; actives raise or lower the signal
Sequence of Aryl hydrocarbon receptor (Homo sapiens) (P35869 whole entry, looked up): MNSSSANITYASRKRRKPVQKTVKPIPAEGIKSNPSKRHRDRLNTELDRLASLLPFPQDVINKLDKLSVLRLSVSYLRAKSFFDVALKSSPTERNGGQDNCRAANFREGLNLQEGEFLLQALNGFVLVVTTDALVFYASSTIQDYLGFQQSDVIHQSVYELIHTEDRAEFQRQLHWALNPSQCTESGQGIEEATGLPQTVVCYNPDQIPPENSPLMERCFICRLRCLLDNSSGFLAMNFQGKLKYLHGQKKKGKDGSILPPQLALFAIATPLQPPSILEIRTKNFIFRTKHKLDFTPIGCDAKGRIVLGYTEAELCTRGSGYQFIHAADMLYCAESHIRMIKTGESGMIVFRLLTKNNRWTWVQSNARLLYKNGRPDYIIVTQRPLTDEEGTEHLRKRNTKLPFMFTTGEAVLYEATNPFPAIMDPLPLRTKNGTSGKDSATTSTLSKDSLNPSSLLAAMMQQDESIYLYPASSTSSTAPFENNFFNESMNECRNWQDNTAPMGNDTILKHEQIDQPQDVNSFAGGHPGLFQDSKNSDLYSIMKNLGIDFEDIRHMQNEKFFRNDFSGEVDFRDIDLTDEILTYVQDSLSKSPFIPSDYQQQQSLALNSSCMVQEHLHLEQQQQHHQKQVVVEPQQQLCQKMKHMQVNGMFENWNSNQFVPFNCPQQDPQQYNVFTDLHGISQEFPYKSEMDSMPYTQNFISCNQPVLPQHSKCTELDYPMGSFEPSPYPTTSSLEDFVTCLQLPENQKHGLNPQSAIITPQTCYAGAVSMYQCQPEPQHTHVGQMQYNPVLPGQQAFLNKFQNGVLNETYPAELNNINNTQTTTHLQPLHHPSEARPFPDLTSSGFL
How it was run: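 Values derive from bidirectional fitting against DMSO negative control. Underlying signal: cis-element reporter mRNA in transiently transfected HepG2, harvested 24 h post-dose and measured by RT-PCR plus capillary electrophoresis.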

[6] = ATG_AP_1_CIS: Attagene CIS-FACTORIAL HepG2 Assay for human Activator Protein 1 (AP-1) (AID 2282931); conditions: HepG2 Attagene cis-factorial AP-1 reporter mRNA; actives raise or lower the signal
How it was run: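 Multiplexed HepG2 reporter assay, 24 h dosing. mRNA induction detected by RT-PCR plus capillary electrophoresis. Activity fitted in both directions against DMSO.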

[7] = ATG_AP_2_CIS: Attagene CIS-FACTORIAL HepG2 Assay for human Activator Protein 2 (AP-2) (AID 2282932); conditions: HepG2 AP-2 cis-reporter, Attagene transcription factor profiling; actives raise or lower the signal
How it was run: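 HepG2 cells were transiently transfected with multiple cis-promoter reporter transcription units and dosed for 24 h. Reporter mRNA was measured by RT-PCR with capillary electrophoresis fluorescence; bidirectional fits relative to DMSO baseline.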

[8] = ATG_BRE_CIS: Attagene CIS-FACTORIAL HepG2 Assay for human Bone Morphogenetic Protein (BMP) Response Element (BRE) (AID 2282933); conditions: HepG2 BMP response element reporter, Attagene transcription factor profiling; actives raise or lower the signal
How it was run: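 Fluorescence-labelled reporter cDNA fragments, separated by capillary electrophoresis, gave the signal for this component of a 52-readout multiplex. HepG2 cells were transfected, exposed to chemicals for 24 h, and compared with DMSO using bidirectional fitting.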

[9] = target: Retinoic acid receptor alpha (Homo sapiens) (UniProt P10276); experiment: ATG_DR5_RAR_CIS: Attagene CIS-FACTORIAL HepG2 Assay for human Retinoic Acid Receptor Alpha (RARE), DR5 submotif (AID 2282934); conditions: HepG2 Attagene cis-factorial RARE DR5 reporter, mRNA; actives raise or lower the signal;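 on AC50: reporter responds to endogenous RAR alpha beta and gamma in HepG2 not RARA alone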
Sequence of Retinoic acid receptor alpha (Homo sapiens) (P10276 whole entry, looked up): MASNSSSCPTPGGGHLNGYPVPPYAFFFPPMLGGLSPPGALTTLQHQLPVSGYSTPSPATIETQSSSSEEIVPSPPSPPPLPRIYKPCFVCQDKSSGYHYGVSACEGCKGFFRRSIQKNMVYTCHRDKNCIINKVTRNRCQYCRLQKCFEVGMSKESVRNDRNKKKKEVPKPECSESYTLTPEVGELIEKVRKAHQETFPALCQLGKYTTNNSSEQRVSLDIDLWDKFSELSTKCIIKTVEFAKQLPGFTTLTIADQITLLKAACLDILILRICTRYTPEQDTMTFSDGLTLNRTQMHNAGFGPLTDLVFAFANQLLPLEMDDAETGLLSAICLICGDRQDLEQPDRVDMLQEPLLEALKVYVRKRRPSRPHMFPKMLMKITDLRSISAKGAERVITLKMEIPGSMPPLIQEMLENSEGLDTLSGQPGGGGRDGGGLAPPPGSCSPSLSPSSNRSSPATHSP
How it was run: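 Endpoint fitted in both directions relative to DMSO as negative control. It reflects DR5 cis-element reporter mRNA induction in transiently transfected HepG2 cells, measured 24 h after dosing through RT-PCR and fluorescent capillary electrophoresis.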

[10] = target: Transcription factor E2F1 (Homo sapiens) (UniProt Q01094); experiment: ATG_E2F_CIS: Attagene CIS-FACTORIAL HepG2 Assay for human E2F Transcription Factor 1 (AID 2282935); conditions: HepG2 Attagene cis-reporter, E2F reporter RNA transcripts; actives raise or lower the signal
Sequence of Transcription factor E2F1 (Homo sapiens) (Q01094 whole entry, looked up): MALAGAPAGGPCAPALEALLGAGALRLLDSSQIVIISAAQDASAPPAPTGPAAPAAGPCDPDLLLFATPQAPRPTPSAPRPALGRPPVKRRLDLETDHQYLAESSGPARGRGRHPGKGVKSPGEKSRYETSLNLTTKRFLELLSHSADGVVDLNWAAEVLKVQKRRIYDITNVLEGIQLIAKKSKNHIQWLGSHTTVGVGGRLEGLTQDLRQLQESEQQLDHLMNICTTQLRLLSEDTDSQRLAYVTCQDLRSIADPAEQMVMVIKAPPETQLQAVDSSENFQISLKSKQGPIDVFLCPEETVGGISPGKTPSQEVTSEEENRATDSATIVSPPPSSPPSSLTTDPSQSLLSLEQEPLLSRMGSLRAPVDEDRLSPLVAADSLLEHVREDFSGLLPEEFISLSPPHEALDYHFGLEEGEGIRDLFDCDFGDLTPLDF
How it was run: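 HepG2 cells transiently transfected with multiplexed cis-element reporter units, dosed for 24 h. Reporter mRNA measured by RT-PCR, 6-FAM primer-extension labeling, HpaI digestion and capillary electrophoresis; bidirectional fit versus DMSO baseline.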

Measured: AC50

COC(=O)c1ccc2cc(C(=O)OC)ccc2c1
inactive: all assays above

O=c1c2ccccc2oc2ccccc12
inactive: all assays above

O=CC1CC1
active: [5] 0.119 µM
inactive: all other assays above

CCCOCCOCCOCCO
inactive: all assays above

CCOc1nc(F)cc2nc(S(=O)(=O)Nc3c(Cl)cccc3C(=O)OC)nn12
inactive: all assays above

O=c1[nH]nc(-c2ccc([N+](=O)[O-])o2)o1
active: [6] 87.6 µM
inactive: all other assays above

COc1ccc(C(Cl)=C(c2ccc(OC)cc2)c2ccc(OC)cc2)cc1
inactive: all assays above

CCOC(=O)NNc1nncc2ccccc12
inactive: all assays above

CC(=O)c1ccc[nH]1
inactive: all assays above

C[C@]12C=CC(=O)C=C1CC[C@@H]1[C@@H]2[C@@H](O)C[C@@]2(C)[C@H]1CC[C@]2(O)C(=O)CO
inactive: all assays above

CC(=O)[C@@]1(O)CC[C@H]2[C@@H]3C[C@H](C)C4=CC(=O)C=C[C@]4(C)[C@@]3(F)[C@@H](O)C[C@@]21C
active: [9] 100 µM
inactive: all other assays above

CC(CC=O)CCCC(C)(C)O (stereo not given)
inactive: all assays above

CN(C)CCCN(C)C
inactive: all assays above

O=C(/C=C/C=C/c1ccc2c(c1)OCO2)N1CCCCC1
active: [4] 72.6 µM | [8] 176 µM
inactive: all other assays above

CCCOC(=O)CCCCC(=O)OCCC
inactive: all assays above

CCCCC(CC)COC(=O)c1ccccc1O (stereo not given)
inactive: all assays above

O=C(O)c1cc(Cl)cc([N+](=O)[O-])c1Cl
inactive: all assays above

O=S1(=O)OC(c2ccc(O)cc2)(c2ccc(O)cc2)c2ccccc21
active: [5] 34.9 µM
inactive: all other assays above

COC(F)(F)C(F)(C(F)(F)F)C(F)(F)F
inactive: all assays above

NC(CO)(CO)CO
inactive: all assays above

COc1c2ccoc2cc2oc(=O)ccc12
inactive: all assays above

CCCCCCOc1cc(C)c(O)c(C)c1C
inactive: all assays above

CCOC(=O)[C@H](C)O
inactive: all assays above

CCCCC(CC)COC(=O)c1ccccc1 (stereo not given)
inactive: all assays above
